Experimental data reported in PubChem BioAssay (NCI).
Compounds without any hit were thinned out: in the full panel of roughly 79,000, 15% have a hit. Unmarked numbers belong to inactive results. Cut-off read from the data, not from the text of the source: active = growth inhibition above about 70%; inactive = the rest.

experiment: NCI Yeast Anticancer Drug Screen. Data for the cln2 rad14 strain (AID 165);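 note: 0% = growth equal to vehicle treated cultures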; details: S. cerevisiae cln2 rad14 strain, at 50.0 µM, stronger effect = higher value
Method in brief: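 Readout is yeast growth inhibition versus vehicle-treated controls, using a strain with cln2 and rad14 alterations exposed to compound.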

Point of comparison: `Nc1nc(-c2ccccc2)ns1`, growth inhibition 8.4%. Against it:
- COc1ccc(C2OC3=C(Nc4ccc(Cl)cc4N3)C2=O)c(OC)c1 (configuration not stated) — lower, -29.9%
- O=C(O)CN1CCN(CC(=O)O)CCN(CC(=O)O)CCN(CC(=O)O)CC1 — lower, -17.6%
- COC(=O)CCC(=O)CC(=O)C(=O)Nc1ccc(F)cc1 — lower, -2.6%
- c1ccc(-c2nc(-c3ccccn3)cc3ccccc23)cc1 — lower, 2.8%
- CC12CCC(C(Br)C1=O)C2(C)CBr (configuration not stated) — higher, 23.8%
- CN1CCC(OC(=O)C(O)C2CCCCC2)CC1 (configuration not stated) — higher, 31.2%
- CCCCCCCCCCCCOP(=O)(O)OP(=O)(O)OCC1OC(n2ccc(N)nc2=O)CC1O (configuration not stated) — higher, 17.1%
- COc1ccc2c(c1OC)Oc1c(OC)ccc3c1C(C2)N(C)C[C@@H]3O (some centres not stated) — lower, -0.6%
- CC(=O)c1c(-c2ccccc2)noc1C — lower, -37.4%
- CCN(CC)CCCC(C)Nc1cc(C)c2nc(C)cc(C)c2c1C (configuration not stated) — lower, -13%
- CC(=O)ONc1nc(C)c(CCC2OCCO2)c(SC(=N)N)n1 — higher, 14.9%
- O=C(NCC(F)(F)C(F)(F)C(F)(F)C(F)(F)C(F)(F)C(F)(F)C(F)(F)F)Oc1ccccc1 — higher, 9.45%
- CC(=O)C1(C)SC(N(c2ccccc2)c2ccccc2)=NC1=O (configuration not stated) — lower, 2.4%
- O=c1cc(O)n2ncnc2[nH]1 — lower, 3.05%
- Cc1ccc(C)c(NC(=O)C(=O)C(C2C(C)CC(=O)C2CC(=O)O)[N+](=O)[O-])c1 (configuration not stated) — higher, 10.8%
- COc1cc(CCC(C)=O)ccc1OC(=O)c1c(-c2c(F)cccc2Cl)noc1C — higher, 19.3%
